According to PubChem BioAssay (EPA / NIEHS):
Results filed as inconclusive are left out. Calls of active or inactive are those of the source. The calls were made as follows: active = hit-call score of the fitted dose curve at least 0.9, where 1 is the maximum; inconclusive = response in the unintended direction; inactive = score below 0.9.

How the values were obtained:
[1] = molecular target: human Constitutive Androstane Receptor (CAR), NR1I3 (gene 9970) (UniProt Q14994); assay: NVS_NR_hCAR_Antagonist: NovaScreen (NVS) Nuclear Receptor Binding Assay for human Constitutive Androstane Receptor Antagonism (CAR) (AID 2283344)
Procedure, shortened: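 Cell-free TR-FRET binding read 1 h after dosing, antagonist mode; loss of signal versus DMSO baseline. Primary screen in duplicate at a single 25 uM; actives retested in concentration series.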

[2] = molecular target: Androgen Receptor/SRC-1 Co-activator, AR (gene 367) (UniProt P10275); assay: OT_AR_ARSRC1_0480: Odyssey Thera (OT) 8-hour HEK293T Protein-Complementation Assay for Androgen Receptor/SRC-1 Co-activator (AID 2283354);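 also: hits raise the complementation signal above DMSO so AC50 marks enhancers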
Procedure, shortened: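 HEK293T cells stably expressing AR and SRC-1 fused to Venus YFP fragments, imaged 8 h after dosing. Complementation fluorescence scored as nuclear/cytoplasmic ratio at 488 nm in at least 400 cells per image; gain fitted versus DMSO.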

[3] = molecular target: chimpanzee Androgen Receptor (AR), AR (gene 747460) (UniProt O97775); assay: NVS_NR_cAR: NovaScreen (NVS) Nuclear Receptor Binding Assay for chimpanzee Androgen Receptor (AR) (AID 2283346);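 also: radioligand displacement from AR measured by scintillation counting in a cell-free assay; a loss of bound radioligand signal versus DMSO counts as binding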
Procedure, shortened: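 Radioligand binding to chimpanzee AR expressed in Sf9/Sf21 cells, cell-free, measured 72 h after dosing by lysate-based scintillation counting. Loss of signal vs DMSO; initial duplicate screen at 25 uM, actives retested in concentration series.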

[4] = molecular target: Estrogen receptor beta (Homo sapiens) (UniProt Q92731); assay: OT_ER_ERbERb_0480: Odyssey Thera (OT) 8-hour HEK293T Protein-Complementation Assay for Estrogen Receptor-beta/-beta Homodimer (AID 2283357);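 also: active means signal gain over DMSO baseline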
Procedure, shortened: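 Fluorescence intensity, nuclear for agonists and nuclear plus cytoplasmic for antagonists, was quantified by laser scanning cytometry versus vehicle after 8 h treatment. The cells were HEK293T stably carrying ER beta LBD fragment-complementation partners.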

PGR (gene 5241) = PGR (gene 5241) (UniProt P06401); assay: NVS_NR_hPR: NovaScreen (NVS) Nuclear Receptor Binding Assay for human Progestron Receptor (PR) (AID 2283360);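 also: active means loss of bound radioligand signal versus DMSO baseline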
Procedure, shortened: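 T47D lysate; tritiated or iodinated radioligand; scintillation count at 18 h. DMSO = negative control/baseline. Primary: 25 uM, duplicate. Secondary: concentration series for actives.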

[5] = molecular target: bovine Gamma-Aminobutyric Acid Type A Receptor Agonist (GABAR Agonist), GABRA1 (gene 780973) (UniProt P08219); assay: NVS_LGIC_bGABAR_Agonist: NovaScreen (NVS) Ligand-Gated Ion Channel Assay for bovine Gamma-Aminobutyric Acid Type A Receptor Agonist (GABAR Agonist) (AID 2283338)
Procedure, shortened: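 Radioligand binding to bovine cerebellar membranes in agonist format, read by filter-based scintillation counting after 1 h. Primary screen in duplicate at 25 uM, with actives followed in concentration series. Gain of signal versus DMSO.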

[6] = molecular target: rat Glutamate, MK-801 Agonist Site (GluNMDA_MK801), Grin1 (gene 24408) (UniProt P35439); assay: NVS_LGIC_rGluNMDA_MK801_Agonist: NovaScreen (NVS) Ligand-Gated Ion Channel Assay for rat Glutamate, MK-801 Agonist Site (GluNMDA_MK801) (AID 2283340)
Procedure, shortened: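 Radioligand binding at MK-801 site in rat forebrain membranes, 1.5 h incubation, filter-based scintillation counting. Initially 25 uM in duplicate; actives then run in concentration-response up to 50 uM, fitted for gain of signal versus DMSO.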

NCBI gene 100848466 = assay: NVS_NR_bPR: NovaScreen (NVS) Nuclear Receptor Binding Assay for bovine Progextron Receptor (PR) (AID 2283343);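 also: actives lower bound radioligand signal below DMSO meaning displacement of the label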
Procedure, shortened: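 Bovine uterine membrane preparation; radioligand displacement read by scintillation counting 18 h after dosing. Primary screen single concentration, 25 uM, in duplicate; actives followed up in concentration series. Signal loss versus DMSO baseline.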

[7] = molecular target: human Peroxisome Proliferator-activated Receptor alpha (PPARa), PPARA (gene 5465) (UniProt Q07869); assay: NVS_NR_hPPARa: NovaScreen (NVS) Nuclear Receptor Binding Assay for human Peroxisome Proliferator-activated Receptor alpha (PPARa) (AID 2283359);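 also: activity means loss of TR-FRET signal versus DMSO baseline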
Procedure, shortened: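 Cell-free TR-FRET binding assay with extracted PPARα protein, read 1 h after dosing. Primary screen in duplicate at 25 uM, with actives retested in concentration series. Loss of signal versus DMSO.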

[8] = molecular target: rat Glycine Receptor, Strychnine-sensitive (GlyRStrySens), Glra1 (gene 25674) (UniProt P07727); assay: NVS_LGIC_rGlyRStrySens: NovaScreen (NVS) Ligand-Gated Ion Channel Assay for rat Glycine Receptor, Strychnine-sensitive (GlyRStrySens) (AID 2283341)
Procedure, shortened: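 Radioligand displacement on rat spinal cord membranes, 1 hr, filter scintillation read-out. Single-concentration duplicate screen at 25 uM; chemicals meeting threshold (e.g., 30% inhibition) rerun in concentration-response up to 50 uM. Loss of binding fitted versus DMSO.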

[9] = molecular target: bovine Estrogen Receptor (ER), ESR1 (gene 407238) (UniProt P49884); assay: NVS_NR_bER: NovaScreen (NVS) Nuclear Receptor Binding Assay for bovine Estrogen Receptor (ER) (AID 2283345);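 also: actives lower the bound radioligand count which means they displace the ER ligand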
Procedure, shortened: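 Scintillation counting of displaced radioligand gave the readout; bovine uterine membrane extract supplied the receptor. Measured 18 h post-dose, normalized to DMSO baseline. Single 25 uM duplicate screen preceded concentration-response follow-up.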

[10] = molecular target: Estrogen receptor (Homo sapiens) (UniProt P03372); assay: NVS_NR_hER: NovaScreen (NVS) Nuclear Receptor Binding Assay for human Estrogen Receptor (ER) (AID 2283348)
Procedure, shortened: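 Radioligand competitive displacement binding to estrogen receptor from MCF7 extract, cell-free; 18 h after dosing, scintillation read-out. Primary screen in duplicate at 25 uM; actives followed up in concentration series; loss of signal vs DMSO.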

[11] = molecular target: Estrogen receptor (Homo sapiens) (UniProt P03372); assay: OT_ER_ERaERa_1440: Odyssey Thera (OT) 24-hour HEK293T Protein-Complementation Assay for Estrogen Receptor-alpha/-alpha Homodimer (AID 2283349);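 also: hits raise fluorescence above DMSO for agonists and antagonists alike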
Procedure, shortened: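 HEK293T cells stably expressing the human ER alpha ligand-binding domain (aa 310-547) as a homodimer PCA were dosed for 24 hours. Fluorescence intensity was read by laser scanning cytometry, and gain of signal was fitted relative to DMSO vehicle.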

[12] = molecular target: Bile acid receptor (Homo sapiens) (UniProt Q96RI1); assay: NVS_NR_hFXR_Antagonist: NovaScreen (NVS) Nuclear Receptor Binding Assay for human Farnesoid X Receptor Antagonism (FXR) (AID 2283350)
Procedure, shortened: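 Cell-free TR-FRET ligand-binding read-out on human FXR (NR1H4) in antagonist mode, measured 1 h after dosing. Primary screen in duplicate at 25 uM, actives retested in concentration series; signal loss scored versus DMSO.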

[13] = molecular target: T1, Estrogen receptor (Homo sapiens) + Estrogen receptor beta (Homo sapiens) (UniProt P03372+Q92731); assay: OT_ER_ERaERb_0480: Odyssey Thera (OT) 8-hour HEK293T Protein-Complementation Assay for Estrogen Receptor-alpha/-beta Heterodimer (AID 2283352)
Procedure, shortened: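 Compound added to HEK293T cells carrying split-reporter-tagged ER-alpha and ER-beta LBDs, incubated 8 hours, then imaged by laser scanning cytometer. Signal rise in nucleus, or nucleus and cytoplasm, over vehicle was fitted in the positive direction.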

[14] = molecular target: T1, Estrogen receptor (Homo sapiens) + Estrogen receptor beta (Homo sapiens); assay: OT_ER_ERaERb_1440: Odyssey Thera (OT) 24-hour HEK293T Protein-Complementation Assay for Estrogen Receptor-alpha/-beta Homodimer (AID 2283356);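 also: heteromer of ER alpha and ER beta binding domains; hits raise reporter fluorescence and both agonists and antagonists give an increase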
Procedure, shortened: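 Stable HEK293T PCA line, ERα LBD 310-547 + ERβ LBD 263-489 fused to reporter fragments; 24 h treatment; fluorescence read by laser scanning cytometry; positive fitting direction relative to DMSO.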

[15] = molecular target: Estrogen receptor (Homo sapiens) (UniProt P03372); assay: OT_ER_ERaERa_0480: Odyssey Thera (OT) 8-hour HEK293T Protein-Complementation Assay for Estrogen Receptor-alpha/-alpha Homodimer (AID 2283351);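 also: rise in fluorescence from reassembled reporter fragments on ERα LBD homodimer in nucleus or whole cell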
Procedure, shortened: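 HEK293T, stable ERα LBD (aa 310-547) PCA homodimer; 8 h compound exposure; fluorescence intensity, laser scanning cytometer; positive fitting direction, DMSO baseline.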

[16] = molecular target: Retinoic acid receptor alpha (Homo sapiens) (UniProt P10276); assay: NVS_NR_hRARa_Agonist: NovaScreen (NVS) Nuclear Receptor Binding Assay for human Retinoic Acid Alpha Receptor Agonism (RAR) (AID 2283361)
Procedure, shortened: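 Cell-free TR-FRET binding readout with extracted receptor protein, read 2 hours after dosing; gain-of-signal fitted relative to DMSO. Screened in duplicate at 25 uM, actives then run in concentration-response.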

Sequence of Androgen Receptor/SRC-1 Co-activator, AR (gene 367) (P10275 whole entry, looked up, the tested form may be a part): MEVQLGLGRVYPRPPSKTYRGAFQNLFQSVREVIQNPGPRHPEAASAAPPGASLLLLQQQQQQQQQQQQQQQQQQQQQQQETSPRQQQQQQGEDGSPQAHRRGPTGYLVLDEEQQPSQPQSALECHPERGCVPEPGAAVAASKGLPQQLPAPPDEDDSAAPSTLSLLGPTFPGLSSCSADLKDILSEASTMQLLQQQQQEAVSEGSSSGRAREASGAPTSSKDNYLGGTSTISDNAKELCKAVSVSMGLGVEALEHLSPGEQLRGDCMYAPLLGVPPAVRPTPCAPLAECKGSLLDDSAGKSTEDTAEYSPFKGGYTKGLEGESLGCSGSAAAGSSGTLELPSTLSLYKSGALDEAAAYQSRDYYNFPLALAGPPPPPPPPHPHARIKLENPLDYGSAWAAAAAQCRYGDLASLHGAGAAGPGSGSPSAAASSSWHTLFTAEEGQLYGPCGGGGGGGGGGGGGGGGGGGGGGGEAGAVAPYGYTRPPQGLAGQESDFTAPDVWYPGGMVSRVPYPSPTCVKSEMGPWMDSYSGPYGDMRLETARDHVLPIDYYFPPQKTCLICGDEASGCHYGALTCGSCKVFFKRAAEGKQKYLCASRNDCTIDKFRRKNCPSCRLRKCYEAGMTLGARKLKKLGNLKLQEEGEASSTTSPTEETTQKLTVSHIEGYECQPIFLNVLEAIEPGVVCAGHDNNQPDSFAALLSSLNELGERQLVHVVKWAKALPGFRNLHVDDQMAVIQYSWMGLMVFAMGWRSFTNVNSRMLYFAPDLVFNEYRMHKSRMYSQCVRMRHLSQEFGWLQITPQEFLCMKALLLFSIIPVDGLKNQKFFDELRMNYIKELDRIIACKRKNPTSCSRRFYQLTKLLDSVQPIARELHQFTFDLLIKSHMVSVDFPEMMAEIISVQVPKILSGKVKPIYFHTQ
Sequence of Estrogen receptor beta (Homo sapiens) (Q92731 whole entry, looked up, the tested form may be a part): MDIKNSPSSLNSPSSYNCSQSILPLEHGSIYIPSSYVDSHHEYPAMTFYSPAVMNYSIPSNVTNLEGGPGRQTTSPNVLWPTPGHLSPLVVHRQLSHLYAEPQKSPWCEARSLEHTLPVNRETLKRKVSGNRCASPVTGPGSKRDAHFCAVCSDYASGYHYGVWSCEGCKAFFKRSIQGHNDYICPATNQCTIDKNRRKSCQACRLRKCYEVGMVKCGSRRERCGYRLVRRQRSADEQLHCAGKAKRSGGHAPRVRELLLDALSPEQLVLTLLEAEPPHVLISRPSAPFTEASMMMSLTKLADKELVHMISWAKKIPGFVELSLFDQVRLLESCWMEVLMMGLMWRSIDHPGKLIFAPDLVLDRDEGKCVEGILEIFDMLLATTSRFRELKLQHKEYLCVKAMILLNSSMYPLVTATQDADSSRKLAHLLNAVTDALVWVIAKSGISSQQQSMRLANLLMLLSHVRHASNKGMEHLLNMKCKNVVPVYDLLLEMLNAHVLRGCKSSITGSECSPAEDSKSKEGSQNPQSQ
T1 sequence (P03372 whole entry, looked up): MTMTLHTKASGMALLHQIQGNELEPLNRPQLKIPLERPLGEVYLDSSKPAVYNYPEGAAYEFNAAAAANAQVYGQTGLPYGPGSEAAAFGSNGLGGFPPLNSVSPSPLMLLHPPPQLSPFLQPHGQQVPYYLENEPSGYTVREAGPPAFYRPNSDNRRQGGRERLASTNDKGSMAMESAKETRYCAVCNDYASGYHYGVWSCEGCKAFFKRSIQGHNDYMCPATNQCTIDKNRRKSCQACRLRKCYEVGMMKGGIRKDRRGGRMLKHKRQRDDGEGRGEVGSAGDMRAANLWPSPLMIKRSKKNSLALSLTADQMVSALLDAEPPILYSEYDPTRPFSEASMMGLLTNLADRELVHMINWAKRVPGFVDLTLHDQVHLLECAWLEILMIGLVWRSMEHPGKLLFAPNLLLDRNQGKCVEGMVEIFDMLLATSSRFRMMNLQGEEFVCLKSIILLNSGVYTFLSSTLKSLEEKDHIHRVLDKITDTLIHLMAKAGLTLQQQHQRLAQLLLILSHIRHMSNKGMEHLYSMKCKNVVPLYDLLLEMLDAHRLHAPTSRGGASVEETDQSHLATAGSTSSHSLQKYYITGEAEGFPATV
T1 sequence (Q92731 whole entry, looked up): as the sequence (Q92731 whole entry, looked up, the tested form may be a part) above
Sequence of Estrogen receptor (Homo sapiens) (P03372 whole entry, looked up, the tested form may be a part): as the sequence (P03372 whole entry, looked up) above
Sequence of chimpanzee Androgen Receptor (AR), AR (gene 747460) (O97775 whole entry, looked up): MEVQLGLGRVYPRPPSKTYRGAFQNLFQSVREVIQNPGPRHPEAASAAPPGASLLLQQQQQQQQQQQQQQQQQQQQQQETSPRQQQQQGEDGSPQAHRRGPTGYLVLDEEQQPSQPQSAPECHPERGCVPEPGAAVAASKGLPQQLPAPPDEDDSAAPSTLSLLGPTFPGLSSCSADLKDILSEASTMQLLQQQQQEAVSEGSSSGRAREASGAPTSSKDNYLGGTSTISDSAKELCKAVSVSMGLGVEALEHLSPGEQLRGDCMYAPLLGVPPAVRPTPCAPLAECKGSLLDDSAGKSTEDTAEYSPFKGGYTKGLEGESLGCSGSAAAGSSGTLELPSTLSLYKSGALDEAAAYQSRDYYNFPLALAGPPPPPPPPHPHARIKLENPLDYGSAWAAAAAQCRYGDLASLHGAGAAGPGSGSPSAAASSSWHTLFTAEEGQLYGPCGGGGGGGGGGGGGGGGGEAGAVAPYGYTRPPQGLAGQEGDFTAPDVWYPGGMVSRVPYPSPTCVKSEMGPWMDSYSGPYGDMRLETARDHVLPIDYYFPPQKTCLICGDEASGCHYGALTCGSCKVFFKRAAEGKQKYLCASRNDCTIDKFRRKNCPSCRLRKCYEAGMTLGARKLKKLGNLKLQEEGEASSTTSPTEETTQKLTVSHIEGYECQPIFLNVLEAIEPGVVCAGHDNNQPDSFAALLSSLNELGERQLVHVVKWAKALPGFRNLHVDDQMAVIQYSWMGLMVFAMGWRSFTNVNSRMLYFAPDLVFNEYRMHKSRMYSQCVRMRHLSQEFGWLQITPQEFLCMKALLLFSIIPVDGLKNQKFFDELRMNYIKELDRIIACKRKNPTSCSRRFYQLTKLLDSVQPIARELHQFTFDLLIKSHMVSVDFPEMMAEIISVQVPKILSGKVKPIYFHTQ
Sequence of human Peroxisome Proliferator-activated Receptor alpha (PPARa), PPARA (gene 5465) (Q07869 whole entry, looked up): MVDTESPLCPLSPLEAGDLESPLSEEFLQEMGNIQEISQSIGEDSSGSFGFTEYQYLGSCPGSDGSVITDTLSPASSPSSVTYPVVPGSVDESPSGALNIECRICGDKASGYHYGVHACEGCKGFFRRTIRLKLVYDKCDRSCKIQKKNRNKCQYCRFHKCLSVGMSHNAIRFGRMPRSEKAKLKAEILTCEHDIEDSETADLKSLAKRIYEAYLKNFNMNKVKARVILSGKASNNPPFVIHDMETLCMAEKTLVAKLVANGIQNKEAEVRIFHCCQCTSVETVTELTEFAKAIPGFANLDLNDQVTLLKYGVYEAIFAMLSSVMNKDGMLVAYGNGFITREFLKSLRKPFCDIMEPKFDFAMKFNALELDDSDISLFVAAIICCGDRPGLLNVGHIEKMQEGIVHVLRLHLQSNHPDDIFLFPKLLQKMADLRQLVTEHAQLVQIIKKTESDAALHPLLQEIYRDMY
Sequence of bovine Gamma-Aminobutyric Acid Type A Receptor Agonist (GABAR Agonist), GABRA1 (gene 780973) (P08219 whole entry, looked up): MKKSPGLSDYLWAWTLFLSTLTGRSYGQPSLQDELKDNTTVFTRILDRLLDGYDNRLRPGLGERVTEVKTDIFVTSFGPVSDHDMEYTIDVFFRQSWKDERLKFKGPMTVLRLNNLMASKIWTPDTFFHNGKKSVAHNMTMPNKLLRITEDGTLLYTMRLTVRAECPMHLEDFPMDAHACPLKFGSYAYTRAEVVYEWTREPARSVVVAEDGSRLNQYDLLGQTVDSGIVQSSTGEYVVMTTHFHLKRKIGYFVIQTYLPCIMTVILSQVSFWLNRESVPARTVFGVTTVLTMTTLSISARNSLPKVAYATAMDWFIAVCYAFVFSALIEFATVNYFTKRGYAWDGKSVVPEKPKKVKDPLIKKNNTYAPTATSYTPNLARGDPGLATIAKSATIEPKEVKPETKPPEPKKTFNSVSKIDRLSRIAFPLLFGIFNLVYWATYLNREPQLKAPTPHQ
Sequence of PGR (gene 5241) (P06401 whole entry, looked up): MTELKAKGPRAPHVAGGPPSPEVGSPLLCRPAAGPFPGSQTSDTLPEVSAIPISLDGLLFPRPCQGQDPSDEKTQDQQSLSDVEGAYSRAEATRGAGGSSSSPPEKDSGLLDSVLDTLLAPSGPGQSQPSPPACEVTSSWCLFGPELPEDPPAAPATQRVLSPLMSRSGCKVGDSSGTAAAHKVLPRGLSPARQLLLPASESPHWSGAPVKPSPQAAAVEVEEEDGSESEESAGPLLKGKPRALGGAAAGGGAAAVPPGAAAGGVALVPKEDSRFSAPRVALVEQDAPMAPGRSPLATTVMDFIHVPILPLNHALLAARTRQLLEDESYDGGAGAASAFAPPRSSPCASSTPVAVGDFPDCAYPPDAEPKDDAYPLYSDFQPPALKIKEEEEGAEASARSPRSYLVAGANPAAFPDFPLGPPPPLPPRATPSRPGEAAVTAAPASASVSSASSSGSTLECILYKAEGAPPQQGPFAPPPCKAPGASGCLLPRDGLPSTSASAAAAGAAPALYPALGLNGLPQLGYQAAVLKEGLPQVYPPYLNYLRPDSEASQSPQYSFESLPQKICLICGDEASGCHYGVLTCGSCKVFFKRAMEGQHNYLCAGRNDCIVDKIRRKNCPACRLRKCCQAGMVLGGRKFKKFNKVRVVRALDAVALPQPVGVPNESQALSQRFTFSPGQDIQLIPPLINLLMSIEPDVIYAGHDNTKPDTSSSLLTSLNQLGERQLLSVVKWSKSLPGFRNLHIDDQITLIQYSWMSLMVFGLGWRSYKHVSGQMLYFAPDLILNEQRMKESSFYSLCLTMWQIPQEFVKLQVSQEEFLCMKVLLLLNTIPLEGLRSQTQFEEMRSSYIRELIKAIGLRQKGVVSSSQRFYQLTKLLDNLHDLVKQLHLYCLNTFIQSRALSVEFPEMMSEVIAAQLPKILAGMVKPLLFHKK

Structure (SMILES): CN(C)c1ccc(N=NS(=O)(=O)O)cc1
- outcome [1]: inactive
- outcome [2]: inactive

Structure (SMILES): O=C(O)c1cccc(N(Cc2cccnc2)c2ccc(OC(F)F)c(OC(F)F)c2)c1
- AC50 [3]: 2.81 µM (active)
- outcome [2]: inactive
- outcome [4]: inactive
- AC50 (PGR (gene 5241)): 4.96 µM (active)

Structure (SMILES): O=C(O)CCN(C1(C(=O)NO)CCCC1)S(=O)(=O)c1ccc(Oc2ccc(F)cc2)cc1
- AC50 [5]: 7.72 µM (active)
- outcome [4]: inactive

Structure (SMILES): CCc1cc(SCc2sc(-c3ccc(C(F)(F)F)cc3)nc2CN2CCN(c3ccc(OC)cc3)CC2)ccc1OCC(=O)O
- outcome [6]: inactive
- AC50 (NCBI gene 100848466): 40.3 µM (active)
- AC50 [3]: 29 µM (active)
- AC50 [7]: 0.00361 µM (active)
- outcome (PGR (gene 5241)): inactive

Structure (SMILES): COc1cccc(-c2ccc(/C=C\CN3CCCCCC3)cc2Cl)c1
- AC50 [5]: 10.5 µM (active)
- outcome [8]: inactive
- outcome [1]: inactive
- outcome [9]: inactive
- outcome [10]: inactive
- outcome [11]: inactive
- outcome [12]: inactive
- outcome [13]: inactive
- AC50 [14]: 10.7 µM (active)
- outcome [4]: inactive
- outcome [7]: inactive

Structure (SMILES): CCCCCCc1ccc(O)cc1O
- outcome [3]: inactive
- AC50 [2]: 77.9 µM (active)
- outcome [7]: inactive

Structure (SMILES): Nc1cccc(N)c1
- AC50 [5]: 6.48 µM (active)

Structure (SMILES): C=CCCCCCCCCC(=O)O
- outcome [9]: inactive
- outcome [10]: inactive
- outcome [11]: inactive
- outcome [15]: inactive
- outcome [13]: inactive
- outcome [14]: inactive
- outcome [4]: inactive

Structure (SMILES): Cc1[nH]cnc1C[C@H]1CCc2c(C)c3ccccc3n2C1=O
- AC50 [5]: 9.14 µM (active)
- outcome [4]: inactive

Structure (SMILES): CC(=O)OC[C@H]1O[C@@](COC(C)=O)(O[C@H]2O[C@H](COC(C)=O)[C@@H](OC(C)=O)[C@H](OC(C)=O)[C@H]2OC(C)=O)[C@@H](OC(C)=O)[C@@H]1OC(C)=O
- outcome [5]: inactive
- outcome [4]: inactive

Structure (SMILES): CCCCCCCCCCCCCCCO
- outcome [5]: inactive
- outcome [4]: inactive
- outcome [7]: inactive

Structure (SMILES): CC[C@H](C)C(=O)O[C@H]1C[C@@H](C)C=C2C=C[C@H](C)[C@H](CC[C@@H]3C[C@@H](O)CC(=O)O3)[C@H]21
- AC50 [3]: 24.9 µM (active)
- outcome [11]: inactive
- AC50 [12]: 31.5 µM (active)
- outcome [15]: inactive
- outcome [13]: inactive
- outcome [14]: inactive
- outcome [4]: inactive

Structure (SMILES): Cc1ccc(C)c(O)c1
- outcome [5]: inactive

Structure (SMILES): Nc1nc2ncc(CNc3ccc(C(=O)N[C@@H](CCC(=O)O)C(=O)O)cc3)nc2c(=O)[nH]1
- outcome [3]: inactive
- outcome [2]: inactive
- outcome [4]: inactive
- AC50 [16]: 15.8 µM (active)

Structure (SMILES): Fc1ccccc1[C@@H](F)COC1CCC(Nc2ncnc3[nH]ncc23)CC1 (stereo partly drawn)
- outcome [6]: inactive
- AC50 [2]: 50 µM (active)
- outcome [4]: inactive
- outcome [7]: inactive
